# Source: publication PMC7862700, “An all-to-all approach to the identification of sequence-specific readers for epigenetic DNA modifications on cytosine”
# Tests used:
# Assay in all cases: DAPPL (digital affinity profiling via proximity ligation, sequencing); 10 mM Tris-HCl pH 7.5, 50 mM NaCl, 1 mM DTT, 4% glycerol, room temperature, 30 min; GST-TFs on glutathione beads, 16-mer random dsDNA library, 0.1% formaldehyde crosslink after washing; high values mean tight binding
# Settings in all cases: protein: recombinant; tags: N-terminal GST; dsDNA, one strand shown
# FEV = biological target: T1, FEV (Homo sapiens, UniProt Q99581 1-238)
# T1 sequence: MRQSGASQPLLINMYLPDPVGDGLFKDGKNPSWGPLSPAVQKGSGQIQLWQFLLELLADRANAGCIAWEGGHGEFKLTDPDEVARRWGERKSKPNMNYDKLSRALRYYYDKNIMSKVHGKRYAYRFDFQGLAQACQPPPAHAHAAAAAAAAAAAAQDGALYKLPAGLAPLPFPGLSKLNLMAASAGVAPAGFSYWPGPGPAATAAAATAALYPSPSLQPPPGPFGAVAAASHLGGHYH
# How it was run: (§1)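 Binding signal is given per hexamer as its read frequency for a factor divided by its frequency in the tag-only sample. GST-fused human transcription factors were expressed in yeast, captured on glutathione beads, barcoded with DNA and pooled with that sample, then incubated with 200 nmole of a 16-mer random double-stranded DNA library in Tris/NaCl/DTT/glycerol buffer for 30 min at room temperature. The pools were then washed, crosslinked, proximity-ligated, amplified by PCR and sequenced on an Illumina NextSeq500.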
# ETV5 = ETV5 (Homo sapiens, UniProt P41161 1-510)
# Sequence of ETV5 (P41161 whole entry): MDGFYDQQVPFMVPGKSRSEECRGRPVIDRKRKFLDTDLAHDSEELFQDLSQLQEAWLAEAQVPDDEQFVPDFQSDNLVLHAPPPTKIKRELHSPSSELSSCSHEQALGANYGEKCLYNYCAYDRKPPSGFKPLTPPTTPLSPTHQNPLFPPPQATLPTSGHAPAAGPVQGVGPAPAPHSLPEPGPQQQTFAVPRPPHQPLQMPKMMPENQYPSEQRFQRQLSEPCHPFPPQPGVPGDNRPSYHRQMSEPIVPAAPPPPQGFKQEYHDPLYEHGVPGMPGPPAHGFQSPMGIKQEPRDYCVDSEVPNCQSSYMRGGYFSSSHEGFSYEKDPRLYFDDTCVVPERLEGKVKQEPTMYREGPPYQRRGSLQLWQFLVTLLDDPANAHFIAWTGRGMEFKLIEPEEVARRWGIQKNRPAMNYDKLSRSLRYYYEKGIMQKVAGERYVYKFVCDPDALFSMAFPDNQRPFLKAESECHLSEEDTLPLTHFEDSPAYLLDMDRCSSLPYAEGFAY
# How it was run: as §1
# SPIC = biological target: T2, SPIC (Homo sapiens, UniProt Q8N5J4 1-248)
# T2 sequence: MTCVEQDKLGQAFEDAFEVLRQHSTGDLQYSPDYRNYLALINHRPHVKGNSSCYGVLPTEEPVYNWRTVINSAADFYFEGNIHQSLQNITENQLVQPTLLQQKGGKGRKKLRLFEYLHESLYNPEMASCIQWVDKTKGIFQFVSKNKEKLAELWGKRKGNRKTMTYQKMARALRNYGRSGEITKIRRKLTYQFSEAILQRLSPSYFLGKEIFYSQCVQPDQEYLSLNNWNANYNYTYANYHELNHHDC
# How it was run: as §1
# ELF4 = ELF4 (Homo sapiens, UniProt Q99607 1-663)
# Sequence of ELF4 (Q99607 whole entry): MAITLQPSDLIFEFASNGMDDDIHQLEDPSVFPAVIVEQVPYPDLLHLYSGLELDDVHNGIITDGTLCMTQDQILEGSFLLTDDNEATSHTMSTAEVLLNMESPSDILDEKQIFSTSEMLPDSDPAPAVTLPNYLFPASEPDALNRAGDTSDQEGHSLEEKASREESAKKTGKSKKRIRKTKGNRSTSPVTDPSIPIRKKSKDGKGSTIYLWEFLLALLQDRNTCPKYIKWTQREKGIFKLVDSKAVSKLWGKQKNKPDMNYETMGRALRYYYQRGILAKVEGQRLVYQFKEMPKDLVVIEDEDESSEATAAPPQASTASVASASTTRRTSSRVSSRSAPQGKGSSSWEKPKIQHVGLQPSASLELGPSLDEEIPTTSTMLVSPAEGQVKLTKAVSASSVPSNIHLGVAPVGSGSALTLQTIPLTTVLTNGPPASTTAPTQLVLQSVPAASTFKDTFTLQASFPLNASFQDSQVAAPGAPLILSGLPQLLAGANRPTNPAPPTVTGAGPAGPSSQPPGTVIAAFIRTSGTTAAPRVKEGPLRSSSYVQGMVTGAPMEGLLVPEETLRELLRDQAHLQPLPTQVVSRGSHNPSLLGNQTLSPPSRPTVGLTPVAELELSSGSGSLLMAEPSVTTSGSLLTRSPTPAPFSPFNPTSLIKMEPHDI
# How it was run: as §1
# ELK4 = biological target: T3, ELK4 (Homo sapiens, UniProt P28324-2 1-405)
# T3 sequence: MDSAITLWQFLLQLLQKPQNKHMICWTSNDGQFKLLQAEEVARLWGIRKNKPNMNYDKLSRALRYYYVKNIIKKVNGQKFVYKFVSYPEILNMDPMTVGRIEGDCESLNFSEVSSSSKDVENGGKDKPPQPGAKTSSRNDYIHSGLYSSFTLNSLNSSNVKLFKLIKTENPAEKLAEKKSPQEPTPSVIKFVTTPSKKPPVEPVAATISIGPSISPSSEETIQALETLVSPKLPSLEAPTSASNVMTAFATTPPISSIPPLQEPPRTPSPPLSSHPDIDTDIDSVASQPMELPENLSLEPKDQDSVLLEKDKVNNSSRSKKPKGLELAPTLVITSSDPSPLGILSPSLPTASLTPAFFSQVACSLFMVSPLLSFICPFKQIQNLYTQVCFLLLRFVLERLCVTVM
# How it was run: as §1
# ETV2 = biological target: T4, ETV2 (Homo sapiens, UniProt O00321 1-342)
# T4 sequence: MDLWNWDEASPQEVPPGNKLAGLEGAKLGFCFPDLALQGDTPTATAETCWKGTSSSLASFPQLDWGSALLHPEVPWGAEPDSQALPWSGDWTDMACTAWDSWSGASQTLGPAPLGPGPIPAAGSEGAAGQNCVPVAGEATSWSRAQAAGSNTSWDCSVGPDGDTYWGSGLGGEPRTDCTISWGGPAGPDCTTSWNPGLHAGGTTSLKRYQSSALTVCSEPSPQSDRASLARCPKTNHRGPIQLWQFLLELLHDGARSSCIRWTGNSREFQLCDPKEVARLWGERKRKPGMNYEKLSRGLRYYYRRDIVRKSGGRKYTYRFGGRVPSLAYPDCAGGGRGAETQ
# How it was run: as §1
# ELF3 = biological target: T5, ELF3 (Homo sapiens, UniProt P78545 1-371)
# T5 sequence: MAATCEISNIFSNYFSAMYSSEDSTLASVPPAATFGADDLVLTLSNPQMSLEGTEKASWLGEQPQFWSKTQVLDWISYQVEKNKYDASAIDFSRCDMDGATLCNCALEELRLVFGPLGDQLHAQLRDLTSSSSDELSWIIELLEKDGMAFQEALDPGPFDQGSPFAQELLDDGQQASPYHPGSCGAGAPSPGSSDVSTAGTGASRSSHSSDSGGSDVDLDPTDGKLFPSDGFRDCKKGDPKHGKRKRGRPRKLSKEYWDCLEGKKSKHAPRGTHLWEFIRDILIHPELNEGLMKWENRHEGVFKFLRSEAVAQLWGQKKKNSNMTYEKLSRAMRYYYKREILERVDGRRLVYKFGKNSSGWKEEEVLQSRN
# How it was run: as §1
# ETV1 = ETV1 (Homo sapiens, UniProt P50549 1-477)
# Sequence of ETV1 (P50549 whole entry): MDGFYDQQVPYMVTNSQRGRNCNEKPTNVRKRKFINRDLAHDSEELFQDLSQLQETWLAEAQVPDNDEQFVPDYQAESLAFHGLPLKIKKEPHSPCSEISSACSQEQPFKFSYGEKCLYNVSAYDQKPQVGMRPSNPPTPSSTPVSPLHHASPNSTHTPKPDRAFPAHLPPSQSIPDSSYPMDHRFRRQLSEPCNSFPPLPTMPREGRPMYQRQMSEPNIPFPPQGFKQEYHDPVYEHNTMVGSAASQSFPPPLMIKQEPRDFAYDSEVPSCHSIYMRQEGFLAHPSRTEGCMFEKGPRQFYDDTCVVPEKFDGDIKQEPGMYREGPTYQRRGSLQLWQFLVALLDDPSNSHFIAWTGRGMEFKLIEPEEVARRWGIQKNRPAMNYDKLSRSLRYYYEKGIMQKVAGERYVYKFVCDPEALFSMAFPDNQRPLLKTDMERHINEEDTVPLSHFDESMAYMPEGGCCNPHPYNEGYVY
# How it was run: as §1
# ERF = biological target: T6, ERF (Homo sapiens, UniProt P50548 1-548)
# T6 sequence: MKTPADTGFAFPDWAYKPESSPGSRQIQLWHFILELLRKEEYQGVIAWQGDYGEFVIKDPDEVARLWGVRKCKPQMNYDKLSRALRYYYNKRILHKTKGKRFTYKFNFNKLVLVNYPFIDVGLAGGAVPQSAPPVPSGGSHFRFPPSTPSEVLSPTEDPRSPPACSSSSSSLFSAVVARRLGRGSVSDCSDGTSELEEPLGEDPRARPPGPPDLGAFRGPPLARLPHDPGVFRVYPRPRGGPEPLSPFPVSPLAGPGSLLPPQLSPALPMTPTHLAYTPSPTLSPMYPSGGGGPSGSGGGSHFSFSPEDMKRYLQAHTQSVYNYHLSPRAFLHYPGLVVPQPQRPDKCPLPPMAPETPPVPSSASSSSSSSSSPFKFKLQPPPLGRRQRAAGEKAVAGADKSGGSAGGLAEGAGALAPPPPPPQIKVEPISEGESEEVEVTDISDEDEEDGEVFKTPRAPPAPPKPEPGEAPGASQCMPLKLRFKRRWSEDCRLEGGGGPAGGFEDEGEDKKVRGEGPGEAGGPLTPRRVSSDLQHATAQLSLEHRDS
# How it was run: as §1
# ETV3L = biological target: T7, ETV3L (Homo sapiens, UniProt Q6ZN32 1-361)
# T7 sequence: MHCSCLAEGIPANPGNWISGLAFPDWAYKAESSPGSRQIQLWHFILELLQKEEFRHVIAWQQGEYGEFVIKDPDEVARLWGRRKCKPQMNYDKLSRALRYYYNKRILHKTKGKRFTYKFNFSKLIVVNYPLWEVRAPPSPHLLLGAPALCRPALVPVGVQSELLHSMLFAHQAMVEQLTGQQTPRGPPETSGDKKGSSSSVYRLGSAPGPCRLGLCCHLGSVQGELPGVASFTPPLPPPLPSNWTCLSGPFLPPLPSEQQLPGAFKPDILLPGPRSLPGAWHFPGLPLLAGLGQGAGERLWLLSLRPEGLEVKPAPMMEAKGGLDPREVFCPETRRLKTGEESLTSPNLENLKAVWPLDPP
# How it was run: as §1
# ETS2 = biological target: T8, ETS2 (Homo sapiens, UniProt P15036 1-469)
# T8 sequence: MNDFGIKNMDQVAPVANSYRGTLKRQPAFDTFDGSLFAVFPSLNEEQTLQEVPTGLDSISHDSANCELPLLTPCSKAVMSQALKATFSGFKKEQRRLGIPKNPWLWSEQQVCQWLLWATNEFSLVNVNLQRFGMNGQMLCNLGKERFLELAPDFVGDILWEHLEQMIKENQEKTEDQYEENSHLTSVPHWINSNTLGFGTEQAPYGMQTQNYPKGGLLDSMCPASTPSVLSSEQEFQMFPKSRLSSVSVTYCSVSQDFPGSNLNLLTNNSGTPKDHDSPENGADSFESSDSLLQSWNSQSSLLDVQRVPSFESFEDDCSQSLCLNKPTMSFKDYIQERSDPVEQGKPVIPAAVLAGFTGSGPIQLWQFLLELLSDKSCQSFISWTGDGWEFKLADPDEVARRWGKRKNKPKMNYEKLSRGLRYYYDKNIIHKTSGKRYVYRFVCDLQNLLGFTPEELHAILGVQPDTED
# How it was run: as §1
# SPDEF = biological target: T9, SPDEF (Homo sapiens, UniProt O95238 1-335)
# T9 sequence: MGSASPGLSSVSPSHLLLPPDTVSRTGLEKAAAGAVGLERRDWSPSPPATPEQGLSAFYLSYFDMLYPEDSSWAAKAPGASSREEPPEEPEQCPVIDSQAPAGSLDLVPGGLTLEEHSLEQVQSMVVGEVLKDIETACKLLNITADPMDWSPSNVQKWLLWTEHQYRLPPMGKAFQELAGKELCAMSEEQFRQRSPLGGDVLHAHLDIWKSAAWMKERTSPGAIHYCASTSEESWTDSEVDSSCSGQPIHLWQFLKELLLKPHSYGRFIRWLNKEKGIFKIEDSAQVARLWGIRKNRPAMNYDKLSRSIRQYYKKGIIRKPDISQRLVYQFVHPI
# How it was run: as §1
# ETV7 = biological target: T10, ETV7 (Homo sapiens, UniProt Q9Y603 1-341)
# T10 sequence: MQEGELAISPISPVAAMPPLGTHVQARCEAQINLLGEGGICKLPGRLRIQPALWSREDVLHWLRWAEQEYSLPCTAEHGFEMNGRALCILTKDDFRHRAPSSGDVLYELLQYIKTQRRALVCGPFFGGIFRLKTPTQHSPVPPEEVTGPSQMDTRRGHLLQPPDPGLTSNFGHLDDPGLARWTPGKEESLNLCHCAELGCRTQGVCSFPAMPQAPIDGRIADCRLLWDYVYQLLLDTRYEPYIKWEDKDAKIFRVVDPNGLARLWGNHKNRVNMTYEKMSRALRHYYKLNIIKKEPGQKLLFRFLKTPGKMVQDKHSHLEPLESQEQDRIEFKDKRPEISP
# How it was run: as §1
# ELF5 = biological target: T11, ELF5 (Homo sapiens, UniProt Q9UKW6-2 1-255)
# T11 sequence: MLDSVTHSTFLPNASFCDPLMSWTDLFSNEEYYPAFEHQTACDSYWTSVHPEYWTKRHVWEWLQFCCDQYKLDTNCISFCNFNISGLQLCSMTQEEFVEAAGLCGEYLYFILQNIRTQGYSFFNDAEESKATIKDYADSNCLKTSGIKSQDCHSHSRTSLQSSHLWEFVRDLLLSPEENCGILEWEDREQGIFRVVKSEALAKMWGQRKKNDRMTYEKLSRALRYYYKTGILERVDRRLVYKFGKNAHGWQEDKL
# How it was run: as §1
# ETV3 = biological target: T12, ETV3 (Homo sapiens, UniProt P41162-2 1-143)
# T12 sequence: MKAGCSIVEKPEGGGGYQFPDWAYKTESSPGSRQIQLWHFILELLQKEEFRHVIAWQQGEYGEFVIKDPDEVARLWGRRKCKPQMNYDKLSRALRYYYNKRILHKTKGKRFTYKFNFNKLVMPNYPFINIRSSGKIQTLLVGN
# How it was run: as §1
# ETV6 = ETV6 (Homo sapiens, UniProt P41212 1-452)
# Sequence of ETV6 (P41212 whole entry): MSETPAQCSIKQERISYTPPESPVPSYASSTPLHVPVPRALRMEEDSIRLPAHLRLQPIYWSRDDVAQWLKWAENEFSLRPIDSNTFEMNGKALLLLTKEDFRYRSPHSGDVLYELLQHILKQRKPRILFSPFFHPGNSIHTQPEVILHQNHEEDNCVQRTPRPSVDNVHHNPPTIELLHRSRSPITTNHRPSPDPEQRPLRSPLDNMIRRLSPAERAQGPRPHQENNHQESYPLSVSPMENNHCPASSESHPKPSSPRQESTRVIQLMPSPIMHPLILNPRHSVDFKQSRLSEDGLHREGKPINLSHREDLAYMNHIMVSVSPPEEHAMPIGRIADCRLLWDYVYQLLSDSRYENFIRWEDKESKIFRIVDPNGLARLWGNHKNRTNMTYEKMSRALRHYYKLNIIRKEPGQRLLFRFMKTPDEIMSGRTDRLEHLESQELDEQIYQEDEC
# How it was run: as §1
sequence,measurement,setting,value
CGTCAC,binding signal,FEV,"1.26 fold enrichment (6-mer frequency, TF over GST control)"
same,binding signal,ETV5,"1.24 fold enrichment (6-mer frequency, TF over GST control)"
same,binding signal,SPIC,"1.18 fold enrichment (6-mer frequency, TF over GST control)"
same,binding signal,ELF4,"1.31 fold enrichment (6-mer frequency, TF over GST control)"
same,binding signal,ELK4,"1.24 fold enrichment (6-mer frequency, TF over GST control)"
same,binding signal,ETV2,"1.12 fold enrichment (6-mer frequency, TF over GST control)"
same,binding signal,ELF3,"1.21 fold enrichment (6-mer frequency, TF over GST control)"
same,binding signal,ETV1,"1.2 fold enrichment (6-mer frequency, TF over GST control)"
same,binding signal,ERF,"1.15 fold enrichment (6-mer frequency, TF over GST control)"
same,binding signal,ETV3L,"1.15 fold enrichment (6-mer frequency, TF over GST control)"
same,binding signal,ETS2,"1.27 fold enrichment (6-mer frequency, TF over GST control)"
same,binding signal,SPDEF,"1.21 fold enrichment (6-mer frequency, TF over GST control)"
same,binding signal,ETV7,"1.13 fold enrichment (6-mer frequency, TF over GST control)"
same,binding signal,ELF5,"1.16 fold enrichment (6-mer frequency, TF over GST control)"
same,binding signal,ETV3,"1.11 fold enrichment (6-mer frequency, TF over GST control)"
same,binding signal,ETV6,"1.24 fold enrichment (6-mer frequency, TF over GST control)"
